From PubChem BioAssay AID1159580 (chemical genetic matrix, 2015)
The campaign covered roughly 5,500 compounds. About 2,000 (36%) were called active. Inconclusive results (about 18%) are left out. Some of the results follow. Values without a mark were called inactive. Rule as the data show it: active = normalized growth mostly below about 0.91 (no sharp cut-off); inconclusive = no clear call, values can overlap the other calls; inactive = mostly above about 0.92.

Experiment: chemical genetic growth profiling, strain panel (AID 1159580);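 also: tested at 20 µM; growth read once vehicle control cultures reached saturation at 30 °C; 1 = growth at the plate median or of vehicle wells; lower values mean less growth of the strain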
Settings: growth OD
[1] = S. cerevisiae deletion strains, locus YAL013W, strain DEP1, hits give low values
[2] = S. cerevisiae deletion strains, locus YBR229C, strain ROT2, hits give low values
[3] = S. cerevisiae deletion strains, locus YDL101C, strain DUN1, hits give low values
[4] = S. cerevisiae deletion strains, locus YDL134C, strain PPH21, hits give low values
[5] = S. cerevisiae deletion strains, locus YDR150W, strain NUM1, hits give low values
[6] = S. cerevisiae deletion strains, locus YEL061C, strain CIN8, hits give low values
[7] = S. cerevisiae deletion strains, locus YGR078C, strain PAC10, hits give low values
[8] = S. cerevisiae deletion strains, locus YHR030C, strain SLT2, hits give low values
[9] = S. cerevisiae deletion strains, locus YHR087W, strain rtc3, hits give low values
[10] = S. cerevisiae deletion strains, locus YJR043C, strain POL32, hits give low values
[11] = S. cerevisiae deletion strains, locus YJR075W, strain HOC1, hits give low values
[12] = S. cerevisiae deletion strains, locus YLR039C, strain RIC1, hits give low values
[13] = S. cerevisiae deletion strains, locus YLR058C, strain SHM2 (second series), hits give low values
[14] = S. cerevisiae deletion strains, locus YLR085C, strain ARP6, hits give low values
[15] = S. cerevisiae deletion strains, locus YLR262C, strain YPT6, hits give low values
[16] = S. cerevisiae deletion strains, locus YML094W, strain GIM5, hits give low values
[17] = S. cerevisiae deletion strains, locus YMR219W, strain ESC1, hits give low values
[18] = S. cerevisiae deletion strains, locus YMR263W, strain SAP30, hits give low values
[19] = S. cerevisiae deletion strains, locus YNL153C, strain GIM3, hits give low values
[20] = S. cerevisiae deletion strains, locus YNL298W, strain CLA4 (second series), hits give low values
[21] = S. cerevisiae deletion strains, locus YNL322C, strain KRE1, hits give low values
[22] = S. cerevisiae deletion strains, locus YNR030W, strain Alg12, hits give low values
[23] = S. cerevisiae deletion strains, locus YPL055C, strain LGE1, hits give low values
[24] = S. cerevisiae deletion strains, locus YPL241C, strain CIN2, hits give low values
[25] = S. cerevisiae deletion strains, locus YPR135W, strain CTF4, hits give low values
[26] = S. cerevisiae deletion strains, locus YMR307W, strain GAS1, hits give low values

## S=c1nc2[nH]c3ccccc3c2n[nH]1
[1]
  normalized growth: 0.98
[2]
  normalized growth: 0.982
[3]
  normalized growth: 0.985
[4]
  normalized growth: 0.973
[5]
  normalized growth: 1.01
[6]
  normalized growth: 1
[7]
  normalized growth: 0.976
[8]
  normalized growth: 0.962
[9]
  normalized growth: 1.04
[10]
  normalized growth: 0.974
[11]
  normalized growth: 1
[12]
  normalized growth: 0.996
[13]
  normalized growth: 0.99
[14]
  normalized growth: 0.927
[15]
  normalized growth: 0.995
[16]
  normalized growth: 0.978
[17]
  normalized growth: 0.994
[18]
  normalized growth: 1.03
[19]
  normalized growth: 0.977
[20]
  normalized growth: 0.944
[21]
  normalized growth: 0.991
[22]
  normalized growth: 0.972
S. cerevisiae deletion strains, locus YOL006C, strain TOP1, hits give low values
  normalized growth: 1
[23]
  normalized growth: 1
[24]
  normalized growth: 0.974
[25]
  normalized growth: 0.916
S. cerevisiae strains, strain wild type, hits give low values
  normalized growth: 0.984

## CNC(=O)[C@H]1O[C@@H](n2cnc3c(NCc4cccc(I)c4)ncnc32)C(O)[C@H]1O (stereo not given in full)
S. cerevisiae deletion strains, locus YAL040C, strain CLN3, hits give low values
  normalized growth: 0.988
S. cerevisiae deletion strains, locus YCL061C, strain MRC1 (second series), hits give low values
  normalized growth: 0.998
S. cerevisiae deletion strains, locus YDR363W, strain ESC2, hits give low values
  normalized growth: 1.01
S. cerevisiae deletion strains, locus YER002W, strain NOP16, hits give low values
  normalized growth: 0.993
[7]
  normalized growth: 1.01
[18]
  normalized growth: 0.999
[26]
  normalized growth: 0.992
S. cerevisiae deletion strains, locus YNL128W, strain TEP1, hits give low values
  normalized growth: 0.994
S. cerevisiae deletion strains, locus YNL175C, strain NOP13, hits give low values
  normalized growth: 1.01
S. cerevisiae deletion strains, locus YNL197C, strain WHI3, hits give low values
  normalized growth: 0.998
S. cerevisiae deletion strains, locus YNL224C, strain SQS1, hits give low values
  normalized growth: 1.02
[21]
  normalized growth: 0.992
S. cerevisiae deletion strains, locus YOR083W, strain WHI5 (second series), hits give low values
  normalized growth: 0.991
[23]
  normalized growth: 1.01
[24]
  normalized growth: 1

## O=C(Nc1cccc(C(F)(F)F)c1)c1cncc(C#Cc2ccccc2)c1
S. cerevisiae deletion strains, locus YAR019C, strain CDC15, hits give low values
  normalized growth: 0.971
S. cerevisiae deletion strains, locus YBL105C, strain PKC1, hits give low values
  normalized growth: 0.98
S. cerevisiae deletion strains, locus YBR135W, strain CKS1, hits give low values
  normalized growth: 0.983
S. cerevisiae deletion strains, locus YBR136W, strain MEC1, hits give low values
  normalized growth: 0.982
S. cerevisiae deletion strains, locus YBR160W, strain CDC28, hits give low values
  normalized growth: 0.983
S. cerevisiae deletion strains, locus YDL017W, strain CDC7, hits give low values
  normalized growth: 0.983
S. cerevisiae deletion strains, locus YDL028C, strain MPS1, hits give low values
  normalized growth: 0.978
[3]
  normalized growth: 0.987
S. cerevisiae deletion strains, locus YDL108W, strain KIN28, hits give low values
  normalized growth: 0.984
S. cerevisiae deletion strains, locus YDL132W, strain cdc53, hits give low values
  normalized growth: 0.983
S. cerevisiae deletion strains, locus YDL214C, strain PRR2, hits give low values
  normalized growth: 0.905
S. cerevisiae deletion strains, locus YDR052C, strain DBF4, hits give low values
  normalized growth: 0.983
S. cerevisiae deletion strains, locus YDR054C, strain cdc34, hits give low values
  normalized growth: 0.963
S. cerevisiae deletion strains, locus YDR226W, strain ADK1, hits give low values
  normalized growth: 0.973
S. cerevisiae deletion strains, locus YDR477W, strain SNF1, hits give low values
  normalized growth: 0.929
S. cerevisiae deletion strains, locus YER123W, strain YCK3, hits give low values
  normalized growth: 0.809
S. cerevisiae deletion strains, locus YER133W, strain GLC7, hits give low values
  normalized growth: 0.936
S. cerevisiae deletion strains, locus YFL009W, strain cdc4, hits give low values
  normalized growth: 0.968
S. cerevisiae deletion strains, locus YFL029C, strain CAK1, hits give low values
  normalized growth: 0.97
S. cerevisiae deletion strains, locus YFR003C, strain YPI1, hits give low values
  normalized growth: 0.983
S. cerevisiae deletion strains, locus YFR019W, strain FAB1, hits give low values
  normalized growth: 0.862
S. cerevisiae deletion strains, locus YFR028C, strain CDC14, hits give low values
  normalized growth: 0.969
S. cerevisiae deletion strains, locus YGR040W, strain KSS1, hits give low values
  normalized growth: 0.89
S. cerevisiae deletion strains, locus YGR052W, strain FMP48, hits give low values
  normalized growth: 0.977
S. cerevisiae deletion strains, locus YGR092W, strain DBF2, hits give low values
  normalized growth: 0.826
[8]
  normalized growth: 0.847 (active)
S. cerevisiae deletion strains, locus YHR079C, strain IRE1, hits give low values
  normalized growth: 0.854
S. cerevisiae deletion strains, locus YHR082C, strain KSP1, hits give low values
  normalized growth: 0.905
S. cerevisiae deletion strains, locus YHR205W, strain SCH9, hits give low values
  normalized growth: 0.776
S. cerevisiae deletion strains, locus YIL147C, strain SLN1, hits give low values
  normalized growth: 0.98
S. cerevisiae deletion strains, locus YJL095W, strain BCK1, hits give low values
  normalized growth: 0.903
S. cerevisiae deletion strains, locus YJL128C, strain PBS2, hits give low values
  normalized growth: 0.978
S. cerevisiae deletion strains, locus YJL157C, strain FAR1, hits give low values
  normalized growth: 0.878
S. cerevisiae deletion strains, locus YJR016C, strain ILV3, hits give low values
  normalized growth: 0.983
S. cerevisiae deletion strains, locus YJR066W, strain TOR1 (second series), hits give low values
  normalized growth: 0.905
S. cerevisiae deletion strains, locus YJR066W, strain TOR1, hits give low values
  normalized growth: 0.865
S. cerevisiae deletion strains, locus YKL048C, strain ELM1, hits give low values
  normalized growth: 0.877
S. cerevisiae deletion strains, locus YKL067W, strain YNK1, hits give low values
  normalized growth: 0.901
S. cerevisiae deletion strains, locus YKL101W, strain HSL1, hits give low values
  normalized growth: 0.883
S. cerevisiae deletion strains, locus YKL193C, strain SDS22, hits give low values
  normalized growth: 0.982
S. cerevisiae deletion strains, locus YKL203C, strain TOR2, hits give low values
  normalized growth: 0.937
S. cerevisiae deletion strains, locus YLR113W, strain HOG1, hits give low values
  normalized growth: 0.902
S. cerevisiae deletion strains, locus YLR133W, strain CKI1, hits give low values
  normalized growth: 0.868
S. cerevisiae deletion strains, locus YLR403W, strain SFP1, hits give low values
  normalized growth: 0.843
S. cerevisiae deletion strains, locus YML070W, strain DAK1, hits give low values
  normalized growth: 0.914
S. cerevisiae deletion strains, locus YMR001C, strain CDC5, hits give low values
  normalized growth: 0.98
S. cerevisiae deletion strains, locus YMR205C, strain PFK2 (second series), hits give low values
  normalized growth: 0.935
S. cerevisiae deletion strains, locus YMR277W, strain FCP1, hits give low values
  normalized growth: 0.975
S. cerevisiae deletion strains, locus YNL006W, strain LST8, hits give low values
  normalized growth: 0.981
S. cerevisiae deletion strains, locus YNL020C, strain ARK1, hits give low values
  normalized growth: 0.853
S. cerevisiae deletion strains, locus YNL161W, strain CBK1, hits give low values
  normalized growth: 0.985
S. cerevisiae deletion strains, locus YNL183C, strain NPR1, hits give low values
  normalized growth: 0.919
S. cerevisiae deletion strains, locus YNL207W, strain RIO2, hits give low values
  normalized growth: 0.99
S. cerevisiae deletion strains, locus YNL222W, strain SSU72, hits give low values
  normalized growth: 0.978
S. cerevisiae deletion strains, locus YNL307C, strain MCK1 (second series), hits give low values
  normalized growth: 0.77
S. cerevisiae deletion strains, locus YOL078W, strain AVO1, hits give low values
  normalized growth: 0.977
S. cerevisiae deletion strains, locus YOL136C, strain PFK27, hits give low values
  normalized growth: 0.899
S. cerevisiae deletion strains, locus YOR061W, strain CKA2, hits give low values
  normalized growth: 0.875
S. cerevisiae deletion strains, locus YOR119C, strain RIO1, hits give low values
  normalized growth: 0.977
S. cerevisiae deletion strains, locus YOR231W, strain MKK1, hits give low values
  normalized growth: 0.915
S. cerevisiae deletion strains, locus YOR329C, strain SCD5, hits give low values
  normalized growth: 0.981
S. cerevisiae deletion strains, locus YPL031C, strain PHO85, hits give low values
  normalized growth: 0.916
S. cerevisiae deletion strains, locus YPL153C, strain RAD53, hits give low values
  normalized growth: 0.921
S. cerevisiae deletion strains, locus YPL204W, strain HRR25, hits give low values
  normalized growth: 0.883
S. cerevisiae deletion strains, locus YPL209C, strain IPL1, hits give low values
  normalized growth: 0.988
S. cerevisiae deletion strains, locus YPL256C, strain CLN2, hits give low values
  normalized growth: 0.897
S. cerevisiae deletion strains, locus YPR025C, strain CCL1, hits give low values
  normalized growth: 0.977
S. cerevisiae deletion strains, locus YPR106W, strain ISR1, hits give low values
  normalized growth: 0.977
S. cerevisiae deletion strains, locus YPR111W, strain DBF20, hits give low values
  normalized growth: 0.964
S. cerevisiae deletion strains, strain NNK1, hits give low values
  normalized growth: 0.974
S. cerevisiae deletion strains, strain TSCII, hits give low values
  normalized growth: 0.989

## O=C(O)c1cncc(C#Cc2ccccc2)c1
[1]
  normalized growth: 0.982
[2]
  normalized growth: 0.976
[3]
  normalized growth: 0.991
[4]
  normalized growth: 1.01
[5]
  normalized growth: 1.01
[6]
  normalized growth: 1
[7]
  normalized growth: 0.957
S. cerevisiae deletion strains, locus YGR229C, strain SMI1, hits give low values
  normalized growth: 0.957
[8]
  normalized growth: 0.956
[9]
  normalized growth: 1
[10]
  normalized growth: 0.957
[11]
  normalized growth: 0.961
[12]
  normalized growth: 0.976
[13]
  normalized growth: 0.949
[14]
  normalized growth: 1.04
[15]
  normalized growth: 0.996
[16]
  normalized growth: 1.02
[17]
  normalized growth: 0.972
[18]
  normalized growth: 0.981
[26]
  normalized growth: 1.03
[19]
  normalized growth: 0.931
[20]
  normalized growth: 0.991
[21]
  normalized growth: 0.971
[22]
  normalized growth: 0.989
[23]
  normalized growth: 1
[24]
  normalized growth: 1.01
[25]
  normalized growth: 0.935
